Screening data deposited in PubChem BioAssay by National Center for Advancing Translational Sciences (NCATS).
SMN2 splice enh – qHTS Assay for Enhancers of SMN2 Splice Variant Expression; HEK293 SMN2-luciferase splicing reporter, luminescence, 30-36 h; Potency, µM (doses to about 46.1 µM), usual class: activators; hit rate 2.8% among 210,000; AID 1458, 2008; also: nearly all actives have a fitted effect of over 55% in size
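HEK293 cells carry an SMN2 […]–luciferase reporter in which exon 7 inclusion puts luciferase in frame. Cells were plated 10-12 h before compound addition, then incubated 30-36 h at 37C. ONE-Glo luminescence was read; sodium butyrate at 4.5 mM final served as control.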
ELG1 repair inh – qHTS screen for small molecules that inhibit ELG1-dependent DNA repair in human embryonic kidney (HEK293T) cells expressing luciferase-tagged ELG1; HEK293T ELG1-luciferase reporter, luminescence, 16 h; DNA damage induced by 5-fluorouridine; Potency, µM (top dose mostly 46.1 µM), most hits filed as inhibitors; hit rate 2.3% among 330,000; also: nearly all actives have a fitted effect of over 55% in size
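5-Fluorouridine DNA damage + compound/DMSO, 2,000 cells/well, 16 h, 37 °C/5% CO2. ONE-Glo, 30 min RT, luminescence. Readout = decrease in reporter signal.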
Rab9 promoter act – qHTS Assay for Rab9 Promoter Activators | Potency, µM (highest dose often 9.22 µM), most hits filed as activators | Huh7 Rab9 promoter-luciferase reporter, luminescence, 24 h | hit rate 2.8% among 320,000; also: nearly all actives have a fitted effect of over 60% in size
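Quantitative HTS format; Huh7 Rab9-luciferase reporter cells (1500/well) receive compound 2 h post-plating, incubate 24 h at 37 °C, then get luciferase reagent for 10 min before luminescence reading.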
NPC1 promoter act – qHTS Assay for NPC1 Promoter Activators; Huh7 NPC1 promoter luciferase reporter, 24 h; Potency, µM (titrated, usually from 9.22 µM), most hits filed as activators; hit rate 2.4% among 320,000; also: nearly all actives have a fitted effect of over 60% in size
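Compounds in DMSO were transferred onto Huh7 NPC1-luciferase reporter cells pre-incubated 2 h; after 24 h at 37 °C, Amplite reagent was dispensed and luminescence recorded 10 min later.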
ELG1 genotoxic – qHTS screen for small molecules that induce genotoxicity in human embryonic kidney (HEK293T) cells expressing luciferase-tagged ELG1; HEK293T ELG1-luciferase reporter, luminescence, 16 h; Potency, µM (doses to about 46 µM), actives largely listed as activators; hit rate 1.3% among 330,000; AID 504466, 2011; also: nearly all actives have a fitted effect of over 60% in size
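Screening used a luciferase reporter fused to human ELG1 in HEK293T cells. Luminescence was read on a CCD plate imager after 16 hr exposure and 30 min ONE-Glo incubation.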
FLuc modulator – qHTS profiling assay for firefly luciferase inhibitor/activator using purifed enzyme and Km concentrations of substrates (counterscreen for miR-21 project) | Luciferin 4-monooxygenase (Photinus pyralis), P08659 | purified FLuc, Km substrates, luminescence inhibition | Potency, µM (highest dose often 57.5 µM), hits mostly inhibitors | hit rate 6.9% among 360,000; also: nearly all actives have a fitted effect of over 55% in size
Target sequence (P08659 whole entry, looked up): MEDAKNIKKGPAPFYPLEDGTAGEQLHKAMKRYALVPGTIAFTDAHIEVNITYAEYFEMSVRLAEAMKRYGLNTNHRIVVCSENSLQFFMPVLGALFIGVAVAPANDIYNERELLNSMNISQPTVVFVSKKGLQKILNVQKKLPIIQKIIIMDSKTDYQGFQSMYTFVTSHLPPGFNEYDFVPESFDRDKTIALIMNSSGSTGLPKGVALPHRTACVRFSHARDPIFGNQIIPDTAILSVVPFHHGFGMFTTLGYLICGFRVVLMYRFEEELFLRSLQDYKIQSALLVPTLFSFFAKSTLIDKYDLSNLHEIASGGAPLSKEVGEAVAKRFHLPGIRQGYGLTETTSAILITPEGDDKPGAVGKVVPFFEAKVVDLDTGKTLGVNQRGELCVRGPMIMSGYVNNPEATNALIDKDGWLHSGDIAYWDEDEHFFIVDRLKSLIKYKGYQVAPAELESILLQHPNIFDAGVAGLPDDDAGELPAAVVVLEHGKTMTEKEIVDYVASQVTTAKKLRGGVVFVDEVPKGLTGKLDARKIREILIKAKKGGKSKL
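Purified P. pyralis luciferase (10nM final) with 10uM D-luciferin and 10uM ATP (Km levels) in 50mM Tris acetate pH 7.5, 10mM Mg acetate, 0.01% Tween-20, 0.05% BSA; qHTS 6-point titration, ~60 µM downward; luminescence read.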
Hits are given with their value; . = inactive; ? = inconclusive; / = no result shown; [ ] = another dose, or the depositor's remark. In the library only some 9.4% were active in any assay of this set; here they are far more common. Calls follow the shape of the dose curve; as a rule, active = well fitted curve in the direction sought with a large enough effect; inconclusive = small, poorly fitted or top-dose-only effect, or another doubt; inactive = no such curve, though single readings can be large; an effect the other way counts as inactive or inconclusive.

SMILES	SMN2 splice enh	ELG1 repair inh	Rab9 promoter act	NPC1 promoter act	ELG1 genotoxic	FLuc modulator
CCc1cc2c(=O)n(-c3ccc(C)cc3)cnc2s1	3.16µM	?	2.51µM	3.98µM	?	10.7µM
COc1ccc(N2CCN(C(=O)c3ccc(CNS(=O)(=O)c4ccc(C)cc4)cc3)CC2)cc1	/	.	.	.	.[9.26 µM]	.
Cc1ccc(Nc2nc(-c3c(C)nc4ncccn34)cs2)cc1	.	.	.	.	.	.
S=C1SCN(C2CCCCCCCCCCC2)CN1C1CCCCCCCCCCC1	.[9.22 µM]	/	/	/	/	/
CC(C)C1COC(c2cccc3ccccc23)=N1 (stereo not given)	22.4µM	?	0.794µM	3.16µM	20.6µM	2.13µM
COc1ccc2c(c1)NC(c1ccc(Cl)cc1)=NC(c1cccs1)=N2	.	/	/	/	/	?
COc1cccc(N=c2oc3cc(O)ccc3cc2C(=O)NCC2CCCO2)c1 (stereo not given)	.	4.1µM	.	.	.	.
CCCCN(CCCC)CCNC(=O)Cn1nc(CC)n2c(cc3sc(C)cc32)c1=O	.	/	/	/	/	.
COc1cccc(/C=N/NC(=O)c2ccc(CN3c4cccc5cccc(c45)S3(=O)=O)cc2)c1	.	?	.	.	.	.
CCOC(=O)N1CCN(/[N+]([O-])=N/Oc2ccc([N+](=O)[O-])cc2[N+](=O)[O-])CC1	/	/	.	.	/	/
CC(/C=N/NC(=O)c1cccs1)=C\c1ccco1	11µM	?	1.4µM	3.2µM	9.2µM	6µM
Oc1cccc(-c2nc3ccccc3s2)c1	?	?	?	.	1.46µM	1.69µM
Cc1cc(Cl)c2oc(C(=O)N(C)Cc3ccon3)c(C)c2c1	/	?	2.82µM	3.98µM	18.3µM	13.5µM
Cc1ccc(-c2nc(NC(=O)CSc3nnc4scc(-c5ccccc5)n34)ns2)cc1	/	11.6µM	.	.	.	.
COc1ccc(N=C(C)C2=C(O)c3ccccc3C2=O)cc1	5.01µM	?	0.447µM	0.708µM	2.59µM	0.953µM
Cc1ccc(CN2CCN(Cc3ccc(C)o3)[C@@H](C)C2)o1	.[9.22 µM]	/	/	/	/	/
Cc1ccc(Cl)cc1NC(=O)Cn1cc(S(=O)(=O)Cc2ccccc2Cl)c2ccccc21	/	/	/	/	/	.
CCN(CC)c1ccc(C(=O)N2CCc3c([nH]c4ccccc34)C2c2ccc(F)cc2)cc1 (stereo not given)	/	/	/	/	/	.
O=C(OCc1cccc([N+](=O)[O-])c1)c1ccc2ccccc2n1	.	.	.	.	.	26.9µM
COc1ccccc1C1c2[nH]c3ccccc3c2C[C@H]2C(=O)N(C3CCN(Cc4ccccc4)CC3)CC(=O)N12 (stereo not given in full)	/	23µM	.	.	.	.
Cc1nc2cccnc2n1C1CCN(S(=O)(=O)c2ccc(C(C)C)cc2)CC1	/	/	/	/	/	.
O=S(=O)(c1ccccc1)N1CN(c2ccc(F)cc2F)c2nc3ccccc3nc21	/	?	/	/	.	/
CCc1ccccc1NC(=O)Nc1cc(C(=O)NCc2ccc(C)cc2)ccc1N1CCCC1	/	/	/	/	/	.
COc1cccc([C@@H]2Oc3ccc(OC)cc3C(=O)[C@H]2O)c1	5.01µM	?	?	?	7.31µM	.
COc1ccc(C(=O)Nc2nnc(SCC(=O)Nc3ccc(NC(C)=O)cc3)s2)c(OC)c1	/	?	0.63µM	0.35µM	?	0.085µM
SMILES	SMN2 splice enh	ELG1 repair inh	Rab9 promoter act	NPC1 promoter act	ELG1 genotoxic	FLuc modulator
COc1ccc(/C=C/C(=O)C(C(N)=O)=C2SCCS2)cc1	.	?	.	.	.	9.53µM
O=C1C(Cl)=C(NC2CCCCC2)C(=O)N1c1ccc(Cl)cc1	?	?	.	.	?	4.8µM
Cc1nc(NC(C)C)c2cnn(CCc3ccccc3)c2n1	.	?	?	.	15µM	?
O=C(O)c1cc(Sc2ccc(Br)cc2)nc2ccccc12	.	.	.	.	.	?
COc1ccc(C(=O)N/N=C(\C)c2ccccn2)cc1OC	/	?	.	.	?	?
Cc1ccc(C)c(NC(=S)N/N=C2/CCCCc3ccccc32)c1	.	.	.	.	.	.
O=C(CCCCCNc1nc(=S)[nH]c2ccccc12)NCCc1c[nH]c2ccccc12	.	18.4µM	.	.	.	?
O=C1N/C(=N\N=C\c2cccs2)SC1Cc1cccc(Cl)c1 (stereo not given)	.	.	.	.	.	.
COc1c(C)cccc1C(=O)Nc1ccc(OCC(=O)N2CCOCC2)cc1C	/	.	.	.	.	13µM
Cc1ccc(C(=O)/C=C/C(=O)c2ccc(C)cc2)cc1	.	?	.	.	.	?
CCC(=O)N1CCc2cc(S(=O)(=O)NC(CC(C)C)C(=O)Nc3cccc(C)c3C)ccc21 (stereo not given)	.	/	/	/	/	.
CC(CC(=O)NCc1ccc(Cl)cc1Cl)CC1=NS(=O)(=O)c2ccccc2N1 (stereo not given)	/	/	/	/	/	.
CCOc1ccc(-c2c(=O)n(OCc3nc4ccccc4[nH]3)c3ccccc3[n+]2[O-])cc1	/	?	.	.	.	17µM
Cc1ccc2[nH]c(C(=O)O)c(-c3ccccc3)c2c1	.	.	.	.	.	.[2.3 µM]
COc1ccc(S(=O)(=O)Nc2ccc3c(c2)OCO3)cc1	.	.	.	.	.	.
COc1ccc(C2=C(C)C(N3CCC(C(=O)NCc4ccco4)CC3)=NS2(=O)=O)cc1	/	/	/	/	/	.
O=C(CSc1nnc(NC(=O)c2ccccc2Cl)s1)NC1CC1	/	?	4.5µM	?	.	12µM
O=C(NCCN1C(=O)C2C3C=CC(C3)C2C1=O)Nc1ccc(Br)cc1 (stereo not given)	11.2µM	?	2.24µM	3.16µM	8.2µM	10.7µM
COc1ccccc1C(=O)NN1C(=O)/C(=C/c2cccn2C)SC1=S	/	.	.	.	.	?
C/C(Cl)=C\Cn1c(O)c(N=NC(N)=S)c2cc(Br)ccc21	/	.	.	.	.	.
COc1ccc(NC(=O)/C(Cl)=C(/Cl)S(=O)Cc2ccccc2Cl)cn1 (stereo not given)	.	15µM	.	.	.	?
Cc1ccccc1Nc1c(-c2cccc(N(C)C)c2)nc2ccc(Br)cn12	?	/	/	/	/	.
O=C(c1cc(-c2cccc(Br)c2)nc2ccccc12)N1CCCC1	/	.	.	.	.	15.1µM
CC1=CCC(/C=N\Nc2nnc3c(n2)[nH]c2ccccc23)CC1 (stereo not given)	.	?	?	?	?	1.5µM
O=C(c1cc(-c2ccc(Cl)c(Cl)c2)on1)N1CCCC1	11µM	?	2.2µM	3.5µM	?	.
Cc1ccc(NC(=O)C2COc3ccccc3O2)nc1 (stereo not given)	.	?	.	.	10µM	13.5µM
COc1ccc(C(=O)/C=C/c2ccc(O)cc2)cc1	/	.	.	.	.	8.49µM
CCOC(=O)c1csc(NC(=O)c2ccc(N3C(=O)CCC3=O)cc2)n1	.	.	.	.	.	.
COc1ccc(CNc2nc3ccccc3n2C)c(OC)c1	/	?	2.5µM	3.2µM	?	12µM
COc1ccc(C(=O)/C=C/c2ccc(O)cc2)c(O)c1CC=C(C)C	.	.	.	.	.	?
